The structures appear in SMILES notation. Inconclusive results are not listed. More than one record can exist for a structure, and the calls need not agree. Active and inactive are the calls of the source. Unless noted, calls come from the whole dose curve; as a rule, active = well fitted curve in the direction sought with a large enough effect in the repeat runs; inconclusive = weak or mixed curves; inactive = no such curve, though single readings can be large; an effect the other way counts as inactive or inconclusive.

The values that follow come from PubChem BioAssay (Tox21).

Experiment [1] addresses Acetylcholinesterase (Homo sapiens) (UniProt P22303). The experiment can be described thus: Acetylcholinesterase (AChE) small molecule antagonists: enzyme-based qHTS assay (AID 1347397; calls by dose curve; note: nearly all actives have a fitted effect of over 55% in size). To be noted: Potency: AChE enzyme activity inhibition; outcome: AChE enzyme activity inhibition. A digest of the protocol: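 First, recombinant human AChE (50 mU/mL as dispensed) received test compound or DMSO. Second, plates stood 30 min at room temperature. Third, DTNB and acetylthiocholine were added, followed by 10 min at room temperature and colorimetric detection.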

Experiment [2] shares this target. As to the kind of experiment: Acetylcholinesterase (AChE) small molecule antagonists: fluorescence cell-based qHTS assay (AID 1347398; calls by dose curve; note: nearly all actives have a fitted effect of over 50% in size). To be noted: Potency: AChE activity; outcome: AChE activity. The essentials:
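Homogeneous quantitative HTS format. SH-SY5Y cells seeded at 2,000 per well settle overnight at 37 C. Compound pretreatment runs 30 min (37 C, 5% CO2); substrate/probe mix then reacts 40 min at RT before reading 490/520 nm.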
(qHTS replaces the single test concentration by a dilution series.)

Experiment [3] has the same target. The experiment can be described thus: Acetylcholinesterase (AChE) small molecule antagonists: enzyme-based qHTS assay with human liver microsomes (AID 1347399; calls by dose curve; note: nearly all actives have a fitted effect of over 60% in size). To be noted: Potency: qHTS inhibition; outcome: qHTS inhibition. The essentials:
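Recombinant human AChE (50 mU/mL in the enzyme mix) and human liver microsomes (0.25 mg/mL final) were preincubated with compound and NADPH (0.25 mg/mL final) for 30 min at 37 C. Acetylthiocholine/DTNB was then added; thiocholine was read colorimetrically after 10 min at room temperature.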

Experiment [4] addresses Cytochrome P450 2D6 (Homo sapiens) (UniProt P10635). As to the kind of experiment: Cytochrome P450 Family 2 Subfamily D Member 6 (CYP2D6) small molecule antagonists: luciferase reporter qHTS assay (AID 1671196). For activity change, negative = inhibition: series mostly up to about 120 µM. Note: nearly all actives have a fitted effect of over 50% in size. Note: potency is the fitted concentration of half-maximal effect. A digest of the protocol: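 Room-temperature luminescent CYP2D6 activity assay: compound preincubated 10 min with enzyme–substrate mix, NADPH-initiated reaction 1 h, detection reagent 20 min before reading.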
In general terms: A reporter such as luciferase makes a cellular process visible.

For experiment [5], the target named is Cytochrome P450 2C9 (Homo sapiens) (UniProt P11712). As to the kind of experiment: Cytochrome P450 Family 2 Subfamily C Member 9 (CYP2C9) small molecule antagonists: luciferase reporter qHTS assay (AID 1671198). For activity change, negative = inhibition: series mostly up to about 120 µM. Note: nearly all actives have a fitted effect of over 50% in size. Note: potency is the fitted concentration of half-maximal effect. The essentials: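 Enzyme-substrate mix preincubated with compound 10 min at room temperature; reaction started with NADPH regeneration solution, 1 h 37C. Luminescent luciferin product read after 20 min detection reagent.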
Chain of Cytochrome P450 2C9 (Homo sapiens) (P11712 whole entry, looked up): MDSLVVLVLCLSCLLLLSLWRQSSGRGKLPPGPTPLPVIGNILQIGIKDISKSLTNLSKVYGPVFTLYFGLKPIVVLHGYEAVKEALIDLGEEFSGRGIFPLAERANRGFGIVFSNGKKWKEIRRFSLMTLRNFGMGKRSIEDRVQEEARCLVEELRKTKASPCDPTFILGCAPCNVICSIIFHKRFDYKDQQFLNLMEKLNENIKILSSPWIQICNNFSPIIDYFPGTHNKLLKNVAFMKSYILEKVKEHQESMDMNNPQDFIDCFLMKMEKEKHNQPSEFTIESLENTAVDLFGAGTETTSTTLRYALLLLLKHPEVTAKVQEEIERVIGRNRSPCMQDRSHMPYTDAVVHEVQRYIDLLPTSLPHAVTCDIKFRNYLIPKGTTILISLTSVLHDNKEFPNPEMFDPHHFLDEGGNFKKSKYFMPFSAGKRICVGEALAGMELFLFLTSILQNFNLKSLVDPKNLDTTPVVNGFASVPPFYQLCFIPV

Experiment [6] has as its target Cytochrome P450 1A2 (Homo sapiens) (UniProt P05177). The experiment can be described thus: Cytochrome P450 Family 1 Subfamily A Member 2 (CYP1A2) small molecule antagonists: luciferase reporter qHTS assay (AID 1671199). For activity change, negative = inhibition: series mostly up to about 120 µM. Note: nearly all actives have a fitted effect of over 50% in size. Note: potency is the fitted concentration of half-maximal effect. The essentials:
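Room-temperature CYP1A2 reaction with proluciferin substrate: compounds added from DMSO, 10 min preincubation, NADPH regeneration for 1 h. Luciferin detection reagent then added; luminescence recorded as RLU.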

Experiment [7] addresses Voltage-gated inwardly rectifying potassium channel KCNH2 (Homo sapiens) (UniProt Q12809). As to the kind of experiment: Human Ether-a-go-go-Related Gene (hERG) channel small molecule antagonists: fluorescence cell-based qHTS assay (AID 1671200).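 For activity change, negative = inhibition: hERG-expressing U2OS cells given a thallium stimulus after FluxOR II dye loading; series mostly up to about 77 µM.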 Note: nearly all actives have a fitted effect of over 50% in size. Note: potency is the fitted concentration of half-maximal effect. The essentials: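 hERG-U2OS cells plated overnight at 37 C, loaded with FluxOR II dye 1 h at RT in dark; after 10 min, thallium stimulus added. Fluorescence (480/540 nm) read kinetically for 2 min at 1 s intervals.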
Background: Block of hERG is tested as a sign of cardiac risk.

The target in experiment [8] is Cytochrome P450 3A4 (Homo sapiens) (UniProt P08684). The experiment can be described thus: Cytochrome P450 Family 3 Subfamily A Member 4 (CYP3A4) small molecule antagonists: luciferase reporter qHTS assay (AID 1671201). The essentials:
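P450-Glo CYP3A4 luminescent assay: compounds preincubated 10 min at room temperature with enzyme and proluciferin substrate, NADPH regeneration added, 1 h room-temperature reaction, stopped with luciferin detection reagent; luminescence read after 20 min. Ketoconazole positive control.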

The target of experiment [9] is Cytochrome P450 2C19 (Homo sapiens) (UniProt P33261). As to the kind of experiment: Cytochrome P450 Family 2 Subfamily C Member 19 (CYP2C19) small molecule antagonists: luciferase reporter qHTS assay (AID 1671197). For activity change, negative = inhibition: series mostly up to about 120 µM. Note: nearly all actives have a fitted effect of over 65% in size. Note: potency is the fitted concentration of half-maximal effect. The essentials:
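First, compounds are pinned into enzyme-substrate mix and held 10 min at room temperature. Second, NADPH regeneration solution is added and plates incubate 1 h at 37C. Third, detection reagent is added and luminescence read after 20 min.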
% is set by controls: 0 for no effect and ±100 for the full control effect.

Chain of Acetylcholinesterase (Homo sapiens) (P22303 whole entry, looked up): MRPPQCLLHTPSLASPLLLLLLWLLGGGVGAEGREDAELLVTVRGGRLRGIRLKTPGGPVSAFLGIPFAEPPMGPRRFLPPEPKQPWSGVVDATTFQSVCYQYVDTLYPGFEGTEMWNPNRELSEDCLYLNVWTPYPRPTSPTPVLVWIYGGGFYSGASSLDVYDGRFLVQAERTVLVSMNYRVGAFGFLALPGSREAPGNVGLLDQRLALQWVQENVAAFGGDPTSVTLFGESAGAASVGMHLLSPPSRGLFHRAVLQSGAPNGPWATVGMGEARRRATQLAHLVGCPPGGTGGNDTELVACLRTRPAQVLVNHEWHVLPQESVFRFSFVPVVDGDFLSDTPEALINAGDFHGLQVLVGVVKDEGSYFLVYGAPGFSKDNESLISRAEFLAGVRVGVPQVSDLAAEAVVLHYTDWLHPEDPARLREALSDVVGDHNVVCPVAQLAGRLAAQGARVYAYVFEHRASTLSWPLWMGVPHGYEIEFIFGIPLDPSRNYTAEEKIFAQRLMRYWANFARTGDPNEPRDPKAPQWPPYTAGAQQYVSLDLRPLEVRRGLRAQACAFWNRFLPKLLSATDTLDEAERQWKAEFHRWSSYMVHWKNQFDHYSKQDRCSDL
Chain of Cytochrome P450 3A4 (Homo sapiens) (P08684 whole entry, looked up): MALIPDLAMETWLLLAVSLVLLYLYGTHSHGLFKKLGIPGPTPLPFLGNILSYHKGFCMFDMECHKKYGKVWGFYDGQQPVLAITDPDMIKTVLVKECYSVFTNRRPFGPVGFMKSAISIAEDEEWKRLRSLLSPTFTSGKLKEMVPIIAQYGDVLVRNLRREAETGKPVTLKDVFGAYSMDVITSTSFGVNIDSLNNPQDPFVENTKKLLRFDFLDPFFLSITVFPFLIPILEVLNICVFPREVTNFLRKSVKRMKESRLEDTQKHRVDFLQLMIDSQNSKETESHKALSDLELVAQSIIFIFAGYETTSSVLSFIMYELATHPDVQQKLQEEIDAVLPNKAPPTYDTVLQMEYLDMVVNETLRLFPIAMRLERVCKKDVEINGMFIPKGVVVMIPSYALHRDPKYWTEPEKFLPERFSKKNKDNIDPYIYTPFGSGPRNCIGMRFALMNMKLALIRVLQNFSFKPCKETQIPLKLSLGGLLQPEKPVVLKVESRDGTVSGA
Chain of Cytochrome P450 1A2 (Homo sapiens) (P05177 whole entry, looked up): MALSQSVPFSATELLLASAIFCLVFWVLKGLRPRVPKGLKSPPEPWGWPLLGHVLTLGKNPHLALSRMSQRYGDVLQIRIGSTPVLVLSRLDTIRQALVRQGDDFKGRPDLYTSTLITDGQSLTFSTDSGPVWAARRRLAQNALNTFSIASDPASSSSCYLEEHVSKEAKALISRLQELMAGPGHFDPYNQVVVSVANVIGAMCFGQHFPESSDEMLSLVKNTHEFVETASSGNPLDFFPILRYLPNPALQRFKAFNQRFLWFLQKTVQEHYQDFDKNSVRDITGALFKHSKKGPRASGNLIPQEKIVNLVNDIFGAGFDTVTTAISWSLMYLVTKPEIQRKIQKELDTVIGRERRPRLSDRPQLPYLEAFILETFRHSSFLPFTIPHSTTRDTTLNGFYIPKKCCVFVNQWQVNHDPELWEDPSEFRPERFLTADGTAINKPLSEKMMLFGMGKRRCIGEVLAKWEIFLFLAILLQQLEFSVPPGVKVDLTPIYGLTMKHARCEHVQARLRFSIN
Chain of Cytochrome P450 2C19 (Homo sapiens) (P33261 whole entry, looked up): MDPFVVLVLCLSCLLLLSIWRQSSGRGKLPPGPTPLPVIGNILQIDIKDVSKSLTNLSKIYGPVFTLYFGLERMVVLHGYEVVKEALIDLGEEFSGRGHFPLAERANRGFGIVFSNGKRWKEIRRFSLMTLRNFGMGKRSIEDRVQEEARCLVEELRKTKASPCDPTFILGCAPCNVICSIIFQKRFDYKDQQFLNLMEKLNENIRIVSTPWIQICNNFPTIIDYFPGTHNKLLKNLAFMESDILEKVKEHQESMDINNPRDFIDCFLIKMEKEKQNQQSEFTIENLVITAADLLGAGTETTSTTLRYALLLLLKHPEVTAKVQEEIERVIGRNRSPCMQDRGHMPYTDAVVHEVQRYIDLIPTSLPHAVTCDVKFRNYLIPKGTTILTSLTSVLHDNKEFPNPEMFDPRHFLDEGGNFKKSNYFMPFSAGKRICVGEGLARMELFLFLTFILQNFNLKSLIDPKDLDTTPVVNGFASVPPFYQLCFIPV
Chain of Voltage-gated inwardly rectifying potassium channel KCNH2 (Homo sapiens) (Q12809 whole entry, looked up): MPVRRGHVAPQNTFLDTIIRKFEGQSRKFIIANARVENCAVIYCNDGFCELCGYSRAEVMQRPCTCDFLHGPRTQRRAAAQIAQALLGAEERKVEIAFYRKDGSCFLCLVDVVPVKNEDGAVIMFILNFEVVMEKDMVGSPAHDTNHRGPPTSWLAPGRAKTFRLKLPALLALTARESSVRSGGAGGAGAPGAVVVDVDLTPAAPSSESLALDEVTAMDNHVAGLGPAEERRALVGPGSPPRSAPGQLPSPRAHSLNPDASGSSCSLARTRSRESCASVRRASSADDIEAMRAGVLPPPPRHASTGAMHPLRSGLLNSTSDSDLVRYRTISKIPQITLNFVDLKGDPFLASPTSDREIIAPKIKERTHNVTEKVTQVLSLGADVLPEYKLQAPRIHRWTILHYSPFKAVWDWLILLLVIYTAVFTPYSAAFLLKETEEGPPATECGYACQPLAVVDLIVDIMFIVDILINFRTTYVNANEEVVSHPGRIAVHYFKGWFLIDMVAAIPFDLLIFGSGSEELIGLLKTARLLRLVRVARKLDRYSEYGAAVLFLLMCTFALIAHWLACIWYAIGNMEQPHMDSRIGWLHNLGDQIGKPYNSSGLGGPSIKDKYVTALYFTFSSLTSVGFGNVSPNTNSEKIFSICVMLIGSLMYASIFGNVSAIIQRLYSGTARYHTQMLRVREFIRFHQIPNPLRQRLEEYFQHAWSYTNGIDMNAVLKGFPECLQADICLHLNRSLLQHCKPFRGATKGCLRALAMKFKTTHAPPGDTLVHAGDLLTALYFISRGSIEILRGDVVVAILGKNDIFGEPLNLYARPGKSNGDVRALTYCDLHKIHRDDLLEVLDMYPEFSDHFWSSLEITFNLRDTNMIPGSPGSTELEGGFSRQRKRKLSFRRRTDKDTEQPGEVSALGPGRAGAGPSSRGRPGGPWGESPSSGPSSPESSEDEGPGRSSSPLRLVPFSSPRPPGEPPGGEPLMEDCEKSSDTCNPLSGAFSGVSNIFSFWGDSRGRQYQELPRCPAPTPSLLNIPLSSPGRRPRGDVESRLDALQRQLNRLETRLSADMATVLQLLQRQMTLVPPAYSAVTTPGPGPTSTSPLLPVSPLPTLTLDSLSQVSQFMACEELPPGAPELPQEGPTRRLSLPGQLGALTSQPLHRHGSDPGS
Chain of Cytochrome P450 2D6 (Homo sapiens) (P10635 whole entry, looked up): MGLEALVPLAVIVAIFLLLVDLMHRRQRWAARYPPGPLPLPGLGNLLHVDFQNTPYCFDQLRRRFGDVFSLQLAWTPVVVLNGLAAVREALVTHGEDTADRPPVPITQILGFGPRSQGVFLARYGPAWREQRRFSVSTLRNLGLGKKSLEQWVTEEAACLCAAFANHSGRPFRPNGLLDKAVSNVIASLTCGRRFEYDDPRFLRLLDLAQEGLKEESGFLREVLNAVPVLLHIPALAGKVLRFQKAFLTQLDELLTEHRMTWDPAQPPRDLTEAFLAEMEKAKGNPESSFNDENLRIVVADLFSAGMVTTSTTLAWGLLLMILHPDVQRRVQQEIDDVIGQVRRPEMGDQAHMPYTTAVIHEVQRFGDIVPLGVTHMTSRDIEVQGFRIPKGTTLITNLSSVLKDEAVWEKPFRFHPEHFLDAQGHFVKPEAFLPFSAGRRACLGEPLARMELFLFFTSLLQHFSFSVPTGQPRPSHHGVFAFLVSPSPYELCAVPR

With `O=[N+]([O-])c1cc(Cl)c(Cl)cc1Cl`, the Potency result in experiment [1], in [2], in experiment [3], in experiment [4], in [5] and in experiment [7] was “inactive” in each case. For the same compound, the Potency entry in experiment [8] was “inactive”. Also, in [6], the Potency was 5.61 µM (active).

As to `C=C(Cl)Cl`, the Potency entry in experiment [1], in [2], in experiment [3], in experiment [4], in experiment [7] and in experiment [8] was “inactive” throughout. Besides, the Potency in [9] was 75.6 µM (active).

In the case of `O=C1CC[C@@]2(O)[C@H]3Cc4ccc(O)c5c4[C@@]2(CCN3CC2CC2)[C@H]1O5`, the Potency entry in experiment [1], in experiment [2], in experiment [3], in experiment [9], in [5] and in experiment [6] was “inactive” each time. Further, the Potency entry in experiment [7] and in experiment [8] was “inactive” in each case.

For `CN(C)N`, the Potency result in [1], in experiment [2], in [3], in experiment [4], in [5] and in experiment [7] was “inactive” throughout. The Potency result in experiment [8] is “inactive”. For the same compound, the Potency in [6] is 35.6 µM (active).

Turning to `CCCC1CCCCN1` (centres undefined), the Potency entry in experiment [1], in experiment [2], in [3], in experiment [9], in [5] and in experiment [6] was “inactive” throughout. Also, the Potency result in experiment [7] and in [8] was “inactive” throughout.

For the compound `CC(Cl)C(=O)O` (centres undefined), the Potency result in experiment [1], in [2], in experiment [3], in experiment [9], in experiment [5] and in experiment [6] was “inactive” in each case. Moreover, the Potency entry in experiment [7] and in [8] was “inactive” throughout.

As for `COCc1cnc(C2=NC(C)(C(C)C)C(=O)N2)c(C(=O)O)c1` (centres undefined), the Potency entry in experiment [1], in [2], in experiment [3], in experiment [4], in [7] and in experiment [8] was “inactive” throughout. Further, the Potency in experiment [5] is 35.6 µM (active).

With `CCCBr`, the Potency result in experiment [1], in [2], in experiment [3], in experiment [9], in experiment [5] and in experiment [6] was “inactive” each time. For the same compound, the Potency entry in experiment [7] was “inactive”.

Take `CCNC(=O)NC(=O)/C(C#N)=N/OC`: the Potency result in experiment [1], in experiment [2], in experiment [3], in experiment [4], in [9] and in [7] was “inactive” throughout. Further, in experiment [8], the Potency result is “inactive”.

Consider `Cc1cnc(C2=NC(C)(C(C)C)C(=O)N2)c(C(=O)O)c1` (centres undefined), for which the Potency entry in [1], in experiment [2], in experiment [3], in experiment [4], in [5] and in experiment [6] was “inactive” throughout. Besides, the Potency entry in experiment [7] and in experiment [8] was “inactive” in each case.

For the compound `CCCC[P+](CC)(CCCC)CCCC` (tested in a mixture with another compound), the Potency entry in experiment [1], in experiment [2], in experiment [3], in experiment [5], in experiment [6] and in experiment [8] was “inactive” each time. Moreover, the Potency in [4] is 71.6 nM (active); in experiment [7], 24.7 µM (active).

Consider `O=C(O)C(F)(F)C(F)(F)C(F)(F)C(F)(F)C(F)(F)F`, for which the Potency result in experiment [1], in experiment [2], in [3], in experiment [4], in [6] and in experiment [7] was “inactive” throughout. Moreover, the Potency result in experiment [8] was “inactive”. Moreover, the Potency in experiment [5] was 15.9 µM (active).

In the case of `Nc1cc(Cl)cc(C(=O)O)c1Cl`, the Potency entry in [1], in experiment [2], in experiment [3], in [9], in experiment [7] and in [8] was “inactive” throughout. Also, in [4], the Potency was 39.6 µM (active) and inactive.

On to `Cc1nc2ccccc2c(=O)n1-c1ccccc1Cl`, for which the Potency result in [1], in experiment [2], in experiment [3], in [6], in experiment [7] and in experiment [8] was “inactive” throughout. Moreover, the Potency in [9] is 2.77 µM (active); in experiment [5], 39.1 µM (active).

As for `CCC1(CC)C(=O)NC(=O)NC1=O`, the Potency entry in experiment [1], in [2], in experiment [3], in experiment [4], in [5] and in [6] was “inactive” throughout. The Potency entry in experiment [7] and in experiment [8] was “inactive” each time.

`CCCCCCCCCCCCN(C)C`: the Potency entry in experiment [1], in [2], in experiment [3], in experiment [4], in experiment [5] and in experiment [7] was “inactive” throughout. The Potency entry in [8] was “inactive”. In experiment [6], the Potency was 35.6 µM (active).

For `CCCCOC(=O)CCC(=O)OCCCC`, the Potency result in experiment [1], in experiment [2], in experiment [3], in [4], in experiment [7] and in experiment [8] was “inactive” throughout. Besides, the Potency in [6] is 20 µM (active).

Turning to `O=C(O)C(Cl)(Cl)Br`, the Potency result in experiment [1], in [2], in experiment [3], in [9], in experiment [5] and in experiment [6] was “inactive” throughout. Also, the Potency entry in [7] and in [8] was “inactive” throughout.

On to `CCC(=O)O[C@@H]1C=C2CCC3C(CCC4(C)C3CC[C@@H]4OC(=O)CC)C2CC1` (some centres undefined), for which the Potency result in experiment [1], in experiment [2], in experiment [3], in [4], in experiment [7] and in [8] was “inactive” in each case. Moreover, the Potency in experiment [5] is 15.5 µM (active).

In the case of `FC(F)OC(F)(F)C(F)Cl` (centres undefined), the Potency entry in experiment [1], in [2], in experiment [3], in [9], in experiment [5] and in experiment [7] was “inactive” throughout. Further, in [8], the Potency entry is “inactive”. Besides, the Potency in [6] is 35.6 µM (active).

As for `COc1ccc2c(c1OC)C(=O)O[C@H]2[C@@H]1c2cc3c(cc2CCN1C)OCO3`, the Potency result in [1], in [2], in [3] and in experiment [6] was “inactive” throughout. For the same compound, the Potency in experiment [9] is 3.89 µM (active); in experiment [5], 5.49 µM (active).

For the compound `CCCN(CCC)C(=O)Cc1c(-c2ccc(Cl)cc2)nc2ccc(Cl)cn12`, the Potency entry in [1], in experiment [2] and in experiment [3] was “inactive” throughout. In addition, the Potency in experiment [5] was 9.77 µM (active); in experiment [6] it was 16.2 µM (active).

Take `CCCCCCCCCCCCN=C(N)N`: the activity change, negative = inhibition in [1] is -1.29% [at 4.07 µM] (inactive); in experiment [2], -10.7% [at 3.98 µM] (inactive); in experiment [3], 1.01% [at 4.07 µM] (inactive); in [5] it was -14.6% [at 4.07 µM] (inactive); in experiment [7], -4.13% [at 2.72 µM] (inactive); in experiment [8], 2.59% [at 4.07 µM] (inactive). In experiment [6], the Potency was 2.2 µM (active).

For `O=C(NCNC(=O)NC1C(=O)NC(=O)N1CO)NC1C(=O)NC(=O)N1CO` (centres undefined), the Potency result in experiment [7] was “inactive”.

On to `CCOP(=S)(OCC)Oc1ccc(S(C)=O)cc1` (centres undefined), for which the Potency result in [1], in experiment [3], in experiment [4] and in experiment [7] was “inactive” throughout. Moreover, the Potency in [9] is 0.113 µM (active); in [5], 0.252 µM (active); in experiment [6], 3.99 µM (active).
